This is a sample that favours compounds with a hit; in the whole collection about 0.81% have one here.
TRPML1 ag = agonists of human TRPML1 channel; activation, % (test concentration not listed); AID 624414; Q9GZU1; 410,000 tested, 0.12% active; TRPML1-expressing cells, Ca2+ dye fluorescence, FDSS; in the data active = activation above about 50%; inconclusive = mostly about 30% to 49%
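Kinetic FDSS Ca2+ read in Tet-induced TRPML1-DL cells (ABD Ca8 dye plus quencher, 45-90 min RT loading): baseline, then compound, then 110 s agonist window; EC80 agonist 54-4 at 4uM final added afterwards for a 110 s antagonist window.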
PTAP TSG101 blk = blocks PTAP/TSG101 interaction to inhibit HIV-1 budding; Q99816; Fluorescence polarization, FITC-PTAP peptide / Tsg101 binding; Potency, µM (series often up to 115 µM), usual class: inhibitors; 340,000 tested, under 10 active; AID 493005; active = well fitted inhibition curve with a large enough effect in the main read-out, with a control signal flat, not every such curve was filed as active; inconclusive = small, poorly fitted or top-dose-only effect, or effect the other way, or a change in a side signal; inactive = no such curve, though single readings can be large or run the other way
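FP read-out: FITC-PTAP peptide, 50 nM final, binding Tsg101 binding domain, 10 uM final; 20 min, r.t.; 10 mM HEPES pH 7.5, 0.15 M NaCl, 0.01% Tween 20, 3 mM EDTA, 0.1 mM TCEP.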
TRPML1 blocker = blocks the human TRPML1 channel. activity change, negative = inhibition, % (concentration not given with the values). 390,000 tested, 0.02% active. TRPML1-inducible cells, Ca2+ dye fluorescence, FDSS; hits give low values; inhibition of EC80 agonist-evoked calcium signal. Q9GZU1. AID 624415; in the data active = activity change below about -50%; inconclusive = between about -30% and that limit;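 note: stimulus is agonist 54-4 at its EC80 concentration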
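TRPML1-DL cells, Tet-induced overnight (~16 h, 37 °C) at 1,500 cells/well, were loaded with Ca8 no-wash dye plus quencher for 45-90 min at room temperature. Compounds were pinned during FDSS kinetic reading; agonist 54-4 at EC80 (4 uM final) then added.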
TRHR agonist-1 = TRH receptor (human) agonism; P34981; TRHR cells, calcium flux fluo-8, FDSS agonist mode; activation, % at 2 µM; 360,000 tested, 0.18% active; in the data active = activation above about 30%
Target sequence (P34981 whole entry, looked up): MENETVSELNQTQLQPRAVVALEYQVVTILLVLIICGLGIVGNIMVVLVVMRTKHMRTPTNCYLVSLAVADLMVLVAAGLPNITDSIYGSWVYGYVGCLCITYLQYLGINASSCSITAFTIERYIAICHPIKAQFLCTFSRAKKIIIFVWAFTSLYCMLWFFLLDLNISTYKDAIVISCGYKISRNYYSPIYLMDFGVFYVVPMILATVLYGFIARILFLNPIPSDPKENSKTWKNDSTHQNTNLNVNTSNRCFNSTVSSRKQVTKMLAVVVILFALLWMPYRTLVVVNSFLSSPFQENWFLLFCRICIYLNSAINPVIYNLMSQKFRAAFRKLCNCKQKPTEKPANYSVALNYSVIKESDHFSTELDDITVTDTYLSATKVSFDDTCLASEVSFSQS
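TRHR-expressing cells, plated overnight in medium with 10% serum, were loaded with fluo-8 calcium dye at room temperature. After a 10 s baseline, library compound was pin-added and calcium release was recorded kinetically (ex 480/em 530) as agonist response.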
TRHR enhancer-1 = TRH receptor (human) allosteric enhancement | TRHR cells, fluo-8 calcium fluorescence, EC20 TRH enhancement | enhancement, % at 2 µM | 360,000 tested, 0.66% active | AID 493056; in the data active = enhancement above about 30%
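TRHR-expressing cells loaded with fluo-8 calcium dye were read kinetically (ex 480/em 530) during compound addition, then stimulated with an EC20 of TRH (10 nM final). Enhancement of the Gq-mediated intracellular calcium response was scored.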
TRHR enhancer-2 = confirmation of human TRH receptor allosteric enhancers; AID 493076; TRH receptor cell assay, enhancer confirmation qHTS; 970 tested, under 10 active; shares compounds with TRHR enhancer-1; activity change, negative = inhibition, % at 46.1 µM;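 note: compound effect scored on response to added TRH at EC20 of 10 nM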
TRHR agonist-2 = human TRH receptor agonism confirmation | shares compounds with TRHR enhancer-1 | TRHR-expressing cells, agonist activation read-out | Potency, µM (highest dose often 46.1 µM), most hits filed as activators | 970 tested, 8% active; note: nearly all actives have a fitted effect of over 75% in size
Each line names hits and unclear results; the compound was inactive in the other large screens (follow-up assays come after a bar, where shown). Unless noted, calls come from the whole dose curve; as a rule, active = well fitted curve in the direction sought with a large enough effect; inconclusive = small, poorly fitted or top-dose-only effect, or another doubt; inactive = no such curve, though single readings can be large; an effect the other way counts as inactive or inconclusive.

NC(=O)[C@@H]1CCCN1C(=O)[C@@H](Cc1cnc[nH]1)NC(=O)[C@@H]1CCC(=O)N1	TRHR agonist-1 85 | TRHR enhancer-2 inactive | TRHR agonist-2 0.015µM
Cc1cc(C(=O)COC(=O)c2cc(O)c3ccccc3c2O)c(C)n1CC1CCCO1 (configuration not stated)	TRHR enhancer-1 46.7 | TRHR enhancer-2 inactive | TRHR agonist-2 inactive
COc1cccc(-c2nc(CS(=O)(=O)CC(=O)NCc3ccccc3)c(C)o2)c1	none
Cc1ccc(O)c(C(=O)c2cc(C#N)c3nc4ccccc4n3c2)c1	TRHR agonist-1 41.6 | TRHR enhancer-2 inactive | TRHR agonist-2 inconclusive
O=C(OCCF)N1CCN(/[N+]([O-])=N/Oc2ccc([N+](=O)[O-])cc2[N+](=O)[O-])CC1	none (no result: PTAP TSG101 blk, TRHR agonist-1, TRHR enhancer-1)
Cc1[nH]n(-c2cccc3ccccc23)c(=O)c1/C=N/NC(=O)c1cccc([N+](=O)[O-])c1	none
Cn1nnnc1Sc1ncnc2scc(-c3cccc(Cl)c3)c12	none (no result: TRPML1 ag, PTAP TSG101 blk, TRPML1 blocker)
Cc1ccc(NC(=O)c2cc(S(=O)(=O)N3CCCC3)cn2C)cc1C	TRHR enhancer-1 47 | TRHR enhancer-2 inactive | TRHR agonist-2 inactive
CCOC(=O)CN1N=C(c2ccc(Cl)cc2)CCC1=O	TRHR enhancer-1 41.0 | TRHR enhancer-2 inactive | TRHR agonist-2 inactive
COc1ccccc1NC(=O)C(C)N(C)CCOc1ccccc1 (configuration not stated)	none
O=C(Cc1ccccc1)N1CCN(c2ccccc2F)CC1	TRHR enhancer-1 48 | TRHR enhancer-2 inactive | TRHR agonist-2 inactive
COc1cc2nc(N3CCCN(C)CC3)nc(N(C)C)c2cc1OC	none (no result: PTAP TSG101 blk, TRPML1 blocker, TRHR agonist-1, TRHR enhancer-1)
CCCCCn1c(=O)c(C(=O)c2ccccc2)nc2ccccc21	none
O=C(Cc1ccc(-c2ccccc2)cc1)NO	none (no result: PTAP TSG101 blk, TRPML1 blocker, TRHR agonist-1, TRHR enhancer-1)
CCN=C1S/C(=C\c2ccc(N3CCOCC3)cc2C)C(=O)N1CC	none
CCOC(=O)C1CCCN(c2c(Nc3ccc(C)c(C)c3)c(=O)c2=O)C1 (configuration not stated)	TRHR enhancer-1 56.7 | TRHR enhancer-2 inactive | TRHR agonist-2 inactive
CC(=O)Nc1ccc(C(=O)Nc2ccc3c(c2)OCO3)cc1	none
Cc1nnc(N2CCC(C(=O)NCCc3ccccc3Cl)CC2)c2nn(-c3ccccc3)c(C)c12	none (no result: PTAP TSG101 blk)
O=C(NCc1ccco1)c1ccc2c(c1)N(Cc1ccccc1)C(=O)CS2=O (configuration not stated)	none
CC1=NN(c2ccc(C(=O)O)cc2)C(=O)CC1	TRHR enhancer-1 43.5 | TRHR enhancer-2 inactive | TRHR agonist-2 inactive
Cc1ccc(NC(=O)NN2CCN(C)CC2)cc1C	TRHR enhancer-1 41 | TRHR enhancer-2 inactive | TRHR agonist-2 inactive
CCc1cc(C(=O)N2CCCC(CCC(=O)N3CCN(c4ccccn4)CC3)C2)no1 (configuration not stated)	TRHR enhancer-1 42 | TRHR enhancer-2 inactive | TRHR agonist-2 inactive
COc1ccc2c(c1)cc(C(=O)N/N=C/c1c(O)c(C(=O)O)cc3ccccc13)n2C	TRHR agonist-1 33 | TRHR enhancer-2 inconclusive | TRHR agonist-2 18µM
CC(OC(=O)c1ccccc1OCCOc1ccccc1)C(=O)Nc1ccc(Br)cc1 (configuration not stated)	none (no result: PTAP TSG101 blk, TRPML1 blocker, TRHR agonist-1, TRHR enhancer-1)
O=c1ccc(-c2nc3ccccc3n2Cc2ccc(Cl)cc2)c[nH]1	TRHR enhancer-1 49.3 | TRHR enhancer-2 inactive | TRHR agonist-2 inactive
CC1=CC(C)(C)N2C(=O)C3(C(C#N)=C(N)OC4=C3C(=O)CC(C)(C)C4)c3cccc1c32 (configuration not stated)	none (no result: TRPML1 ag, PTAP TSG101 blk, TRPML1 blocker)
Cc1c(Cc2ccccc2)c(=O)oc2c(O)c(O)ccc12	TRHR enhancer-1 41 | TRHR enhancer-2 inactive | TRHR agonist-2 inactive
CCN(Cc1cccs1)C(=O)CN1C(=O)NC2(CCCc3ccccc32)C1=O (configuration not stated)	none
Cn1c(O)c(/C=N/NC(=O)c2cc3ccccc3cc2O)c2ccccc21	PTAP TSG101 blk inconclusive, TRHR agonist-1 46 | TRHR enhancer-2 inactive | TRHR agonist-2 13µM
Cn1c(-c2ccc(=O)[nH]c2)nc2ccccc21	none
CCn1c(C)c2c([n+]1CC)CC(C)(C)CC2=O	none
CS(=O)(=O)Nc1ccc(C(=O)Nc2ccc3c(c2)OCO3)cc1	TRHR enhancer-1 46.5 | TRHR enhancer-2 inactive | TRHR agonist-2 inactive
c1ccc2c(c1)ncn2CCCCOc1ccc2c(c1)CCC2	TRHR enhancer-1 51 | TRHR enhancer-2 inactive | TRHR agonist-2 inactive
CC(=O)Oc1c(Sc2ccccc2[N+](=O)[O-])c(C)nn1C(C)(C)C	TRHR enhancer-1 57.8 | TRHR enhancer-2 inactive | TRHR agonist-2 inconclusive
Cc1cc2nn(-c3ccc(Cl)cc3)nc2cc1N	none
CC(=O)c1cccc(NC(=S)NCc2ccco2)c1	none

High-throughput results from PubChem BioAssay.
